Screening results deposited in PubChem by Broad Institute.
Mtb BioA inh: BioA (M. tuberculosis) enzyme inhibition. purified M. tuberculosis BioA enzyme, plate reader. inhibition, % at 9.99 µM. hit rate 0.096% among 360,000. AID 602481; in the data active = inhibition above about 40%; inconclusive = no clear call, values can overlap the other calls
PrP UTR inh: suppresses PrP 5' UTR mRNA reporter expression. cell-based PrP 5' UTR mRNA reporter, plate reader. inhibition, % (concentration not given with the values). hit rate 0.35% among 340,000; in the data active = inhibition above about 52%; note: 0 = median of the neutral control wells
Y pestis TopoI: Y. pestis Topo-I inhibition via cleavage products. Y. pestis Topo-I cleavage product accumulation, plate reader. activity, % at 10 µM. AID 504884. hit rate 0.064% among 360,000; in the data active = activity above about 50%, passing the limit was not always enough; inconclusive = no clear call, values can overlap the other calls
TcdB GH inh: TcdB glycohydrolase inhibition; P18177; TcdB glycohydrolase enzymatic assay, plate reader; inhibition, % at 9.99 µM; hit rate 0.24% among 350,000; in the data active = inhibition above about 10%
Target sequence (P18177 whole entry, looked up): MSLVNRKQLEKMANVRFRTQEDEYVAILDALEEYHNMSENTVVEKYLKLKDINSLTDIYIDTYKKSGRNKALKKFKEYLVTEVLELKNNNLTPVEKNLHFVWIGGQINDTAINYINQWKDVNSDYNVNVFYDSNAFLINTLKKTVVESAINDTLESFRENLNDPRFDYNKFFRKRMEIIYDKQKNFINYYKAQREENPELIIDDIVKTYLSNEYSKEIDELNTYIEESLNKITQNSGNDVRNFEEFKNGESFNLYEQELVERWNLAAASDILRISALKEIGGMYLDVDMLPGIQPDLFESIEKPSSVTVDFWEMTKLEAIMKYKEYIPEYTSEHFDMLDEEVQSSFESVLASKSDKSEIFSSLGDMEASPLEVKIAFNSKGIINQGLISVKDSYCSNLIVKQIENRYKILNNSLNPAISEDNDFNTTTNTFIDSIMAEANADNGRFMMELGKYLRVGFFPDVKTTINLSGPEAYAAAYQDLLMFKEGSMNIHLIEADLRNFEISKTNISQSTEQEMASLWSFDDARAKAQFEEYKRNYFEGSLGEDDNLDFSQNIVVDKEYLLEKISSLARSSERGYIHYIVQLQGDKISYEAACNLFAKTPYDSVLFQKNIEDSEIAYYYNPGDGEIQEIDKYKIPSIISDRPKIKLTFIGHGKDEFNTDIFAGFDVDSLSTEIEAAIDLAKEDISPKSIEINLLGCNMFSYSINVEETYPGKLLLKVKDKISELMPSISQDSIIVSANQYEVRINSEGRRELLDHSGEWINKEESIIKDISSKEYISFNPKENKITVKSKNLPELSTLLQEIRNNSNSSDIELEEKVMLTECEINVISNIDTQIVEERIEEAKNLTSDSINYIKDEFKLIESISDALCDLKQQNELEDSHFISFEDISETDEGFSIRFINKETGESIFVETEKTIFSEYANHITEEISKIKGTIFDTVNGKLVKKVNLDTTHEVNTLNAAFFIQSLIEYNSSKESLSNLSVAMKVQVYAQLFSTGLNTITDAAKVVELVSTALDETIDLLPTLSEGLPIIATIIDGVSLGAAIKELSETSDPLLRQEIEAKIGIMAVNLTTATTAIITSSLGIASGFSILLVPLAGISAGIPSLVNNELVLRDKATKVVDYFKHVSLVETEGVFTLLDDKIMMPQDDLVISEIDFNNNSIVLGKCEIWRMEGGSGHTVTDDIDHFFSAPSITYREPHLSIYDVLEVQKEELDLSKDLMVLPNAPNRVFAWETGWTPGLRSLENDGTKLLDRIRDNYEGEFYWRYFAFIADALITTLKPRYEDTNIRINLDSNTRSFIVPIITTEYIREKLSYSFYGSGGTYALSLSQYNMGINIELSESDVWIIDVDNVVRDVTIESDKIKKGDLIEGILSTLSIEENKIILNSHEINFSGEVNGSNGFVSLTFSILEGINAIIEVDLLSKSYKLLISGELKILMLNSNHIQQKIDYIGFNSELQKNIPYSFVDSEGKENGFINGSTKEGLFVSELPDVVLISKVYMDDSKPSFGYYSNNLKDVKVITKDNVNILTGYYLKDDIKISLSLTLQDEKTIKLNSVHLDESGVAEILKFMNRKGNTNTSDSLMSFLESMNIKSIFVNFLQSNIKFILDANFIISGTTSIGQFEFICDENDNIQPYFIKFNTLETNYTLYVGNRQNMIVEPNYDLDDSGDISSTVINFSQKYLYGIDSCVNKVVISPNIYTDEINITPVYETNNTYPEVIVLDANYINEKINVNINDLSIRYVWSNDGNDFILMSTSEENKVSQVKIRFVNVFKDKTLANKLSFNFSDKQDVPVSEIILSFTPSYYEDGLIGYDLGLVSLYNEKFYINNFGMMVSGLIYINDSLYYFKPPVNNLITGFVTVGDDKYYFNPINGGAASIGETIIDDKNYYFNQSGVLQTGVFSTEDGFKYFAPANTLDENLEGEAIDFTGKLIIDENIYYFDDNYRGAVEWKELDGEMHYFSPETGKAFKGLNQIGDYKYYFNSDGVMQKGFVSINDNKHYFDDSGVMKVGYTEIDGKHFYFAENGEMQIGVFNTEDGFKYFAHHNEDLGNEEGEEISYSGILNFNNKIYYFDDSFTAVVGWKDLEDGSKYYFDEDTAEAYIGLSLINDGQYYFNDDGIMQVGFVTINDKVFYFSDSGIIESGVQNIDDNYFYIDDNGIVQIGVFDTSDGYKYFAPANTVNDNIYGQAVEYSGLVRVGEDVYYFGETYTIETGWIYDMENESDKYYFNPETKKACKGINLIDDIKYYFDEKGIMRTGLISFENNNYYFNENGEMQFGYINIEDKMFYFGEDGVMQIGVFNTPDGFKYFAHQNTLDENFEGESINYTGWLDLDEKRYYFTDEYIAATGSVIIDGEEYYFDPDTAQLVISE
PrP 5UTR single: prion 5' UTR mRNA inhibition, cherry-pick retest. hit rate 48% among 1,100. shares compounds with PrP UTR inh. AID 504592. inhibition, % at 2.5 µM. cell-based prion protein 5' UTR reporter, plate reader; in the data active = inhibition above about 54%; inconclusive = no clear call, values can overlap the other calls
An asterisk follows results filed as active; ? = inconclusive; . = no result shown. Most compounds without a hit are left out; they make up all but 0.57% or so of the library.

SMILES	Mtb BioA inh	PrP UTR inh	Y pestis TopoI	TcdB GH inh	PrP 5UTR single
Cc1noc(C)c1NC(=O)Nc1ccc2c(c1)C(=O)N([C@@H](C)CO)C[C@H](C)[C@@H](CN(C)S(=O)(=O)c1cn(C)cn1)O2	0.2	.	.	-0.2	.
CO[C@@H]1CN(C)C(=O)c2cc(NC(=O)C3CC3)ccc2OC[C@H](C)N(C(=O)c2cnccn2)C[C@@H]1C	0.6	.	.	-1.4	.
COc1ccc(OC)c2[nH]c(=O)c(CCNC(=O)COc3ccccc3)cc12	.	56.7*	13.7	.	-6.4
CCN(CC)Cc1cc(C(C)(C)C)cc(N2CCOCC2)c1O	.	73.1*	1.2	-2.0	4.3
CCOc1ccc(CN2C(=O)c3ccccc3C2=O)cc1C(=O)NC1CC(C)(C)NC(C)(C)C1	1.0	84.7*	-2.8	0.8	-13.3
CCOC(=O)c1c(C)[nH]c(C2=NNC(=NC3CC3)SC2)c1C	.	70.8*	9.5	.	53.6*
CCC(C)(C)n1nnnc1C(c1cccs1)N1CCCCC1 (stereo unspecified)	2.6	51.5*	-0.6	0.8	-5.0
CCOc1ccc(C(=O)O/N=C(\N)c2ccccn2)cc1	-1.7	84.0*	-7.4	1.3	92.4*
Cc1ccc(S(=O)(=O)Oc2ccccc2C=C2C(=O)N(C)C(=O)N(C)C2=O)cc1	1.5	-20.0	16.6	0.0	.
COc1ccc(S(=O)(=O)Nc2cccc3c2O[C@H](CN(C)C(=O)Nc2cccc4ccccc24)[C@@H](C)CN([C@H](C)CO)C3=O)cc1	0.5	.	.	.	.
O=C(Nc1nc2cc3c(cc2s1)OCO3)c1ccco1	-1.7	52.5	5.8	0.9	.
Cc1ccc(C(CNC(=O)c2ccc(Br)o2)N2CCN(C)CC2)cc1 (stereo unspecified)	-1.3	-12.9	0.9	-1.6	.
O=C(O)c1cccc(NC(=S)N/N=C/c2ccccc2OCc2ccc(Br)cc2)c1	.	-21.6	6.6	0.3	.
CC(=O)CCC(=O)NCCc1ccccc1F	-3.1	85.3*	-1.4	1.4	-7.5
COc1ccc(/C=C2\SC(=O)N(CCCC(=O)Nc3cc(Cl)ccc3C(=O)O)C2=O)cc1	.	91.7*	12.5	1.2	83.1*
CN(C)CCNCCCNc1c2ccccc2nc2cccc([N+](=O)[O-])c12	.	95.1*	-16.6	1.1	97.5*
Cc1ccc(C2(SCC(N)C(=O)O)c3ccccc3-c3ccccc32)cc1 (stereo unspecified)	.	88.9*	4.5	2.7	-9.5
C[C@H]1[C@@H](OS(=O)(=O)O)C[C@@H]2C[C@H]([C@@H](O)c3cc(=O)[nH]c(=O)[nH]3)NC3=NC[C@H]1N32	-1.3	60.7*	4.2	.	66.0*
CCOC(=O)C(C)Oc1cccc2c(=O)n(CC(=O)NCc3ccc(F)cc3)ccc12 (stereo unspecified)	2.5	79.4*	4.8	0.0	90.8*
CC(C)NC(=O)Nc1ccc2c(c1)C(=O)N([C@H](C)CO)C[C@@H](C)[C@@H](CN(C)Cc1ccc(C(=O)O)cc1)OCCCC[C@H](C)O2	-1.3	.	.	-0.9	.
CN(C)C(=O)c1ccc(-c2ccc3c(c2)[C@@H]2[C@@H](CCN2C(=O)C2CCOCC2)[C@@H](CO)N3C)cc1	.	.	.	-0.8	.
Cc1ccc(C(C)C)c(OCc2ccc(C(=O)N/N=C/c3cccc(O)c3O)cc2)c1	.	61.9*	2.8	0.5	65.5*
COc1cc(O)c(C(=O)O)c(-c2cc(O)c(O)cc2C)c1	-0.2	68.3*	2.9	-27.1	-16.2
CCN=C1NN=C(c2cc(C)n(Cc3ccco3)c2C)CS1	.	83.4*	-7.3	1.5	72.2*
COc1ccc(NC(=O)N(C)C[C@@H]2Oc3ncc(-c4ccc(C#N)cc4)cc3C(=O)N([C@H](C)CO)C[C@H]2C)cc1	11.4	.	.	0.0	.
SMILES	Mtb BioA inh	PrP UTR inh	Y pestis TopoI	TcdB GH inh	PrP 5UTR single
CC(C)(O)/C=C/C(=O)C(C)(O)C1C(O)CC2(C)C3CC=C4C(C=C(O)C(=O)C4(C)C)C3(C)C(=O)CC12C (stereo unspecified)	.	70.0*	-6.4	1.2	90.4*
COc1ccc(CN(C)C[C@H]2Oc3c(NC(=O)c4ccc(-c5nccs5)cc4)cccc3C(=O)N([C@@H](C)CO)C[C@H]2C)cc1	.	.	.	1.1	.
CO[C@@H](CN(C)S(=O)(=O)c1cn(C)cn1)[C@@H](C)CN(C(=O)Nc1ccc(C(F)(F)F)cc1)[C@H](C)CO	-1.0	.	.	-0.2	.
COc1ccc2c3c(n(C)c2c1)[C@H](CO)N(C(=O)CC1CC1)CC31CN(C(=O)C2CCC2)C1	.	.	.	-0.2	.
CO[C@H]1CN(C)C(=O)c2cc(NC(=O)Nc3cccc(F)c3)ccc2OC[C@@H](C)NC[C@H]1C	-0.2	.	.	-0.9	.
COc1ccccc1-[n+]1c(C)cc(/C=C2\Sc3ccccc3N2C)cc1C	29.4	70.4*	3.0	4.9	27.9
O=C(C(Sc1ccccc1)c1ccc(Br)cc1)N1CCOCC1 (stereo unspecified)	0.3	-10.2	14.2	-2.9	.
CCC1NC(=O)c2cc(S(N)(=O)=O)c(Cl)cc2N1 (stereo unspecified)	-0.4	-3.5	0.4	0.8	.
COc1c(C=O)c2c(c(OC)c1OC)-c1ccc(OC)c(=O)cc1C(NC(C)=O)CC2 (stereo unspecified)	.	58.3*	5.4	0.7	86.2*
CCC1=Nc2cc(C(=O)NCc3ccco3)ccc2Sc2ccc(C)cc21	-0.4	69.2*	33.8	0.8	85.7*
Nc1ccc(-c2cc3ccccc3c(=O)o2)cc1	-1.6	70.0*	-12.3	1.6	67.8*
Cn1c(=N)n(CC(=O)c2ccc(Cl)c(Cl)c2)c2ccccc21	0.8	60.8*	2.1	0.7	12.3
C[C@@H]1CCCCO[C@H](CN(C)C(=O)Nc2ccccc2)[C@H](C)CN([C@@H](C)CO)C(=O)c2cc(NC(=O)Nc3ccc(F)cc3)ccc2O1	-2.8	.	.	-0.3	.
CN(C)S(=O)(=O)c1ccc(C(=O)NCC2CC2(Cl)Cl)cc1 (stereo unspecified)	.	63.4*	0.3	2.3	17.1
O=C(COC(=O)c1ccccc1SCC(=O)N1CCCC1)NC1CCCCC1	0.3	2.0	7.8	3.0	.
COc1ccc(OC)c2[nH]c(C(=O)N/N=C/c3ccccc3O)cc12	-0.2	13.0	-29.6	0.9	.
CC(=O)c1ccc(NC(=O)CN2CCN(CC(=O)Nc3ccc(C(C)=O)cc3)CC2)cc1	-0.1	1.0	-7.2	-0.4	.
COc1ccc(C(=O)/C=C/c2ccc(O)cc2)cc1	-0.3	-13.2	-3.9	9.9	.
CCOc1cc(/C=N/Nc2cccc(C(=O)O)c2)ccc1OC(=O)c1ccccc1	.	70.8*	4.9	-4.1	?
COc1ccc(C2NC3=C(CCC3)C3(C#N)C(OC)(OC)N=C(N)C23C#N)cc1 (stereo unspecified)	2.1	52.7*	-8.4	.	?
N=C(N)SCCc1cccc(CCSC(=N)N)c1	-0.9	70.5*	1.7	0.7	-20.7
CO[C@H]1CN(C)C(=O)c2ccc(NC(=O)NC(C)C)cc2OC[C@H](C)N(C(=O)C2CCC2)C[C@@H]1C	.	.	.	-0.7	.
COc1ccc(-c2nc3ccccc3n2Cc2ccccc2)cc1	-0.1	-7.3	10.8	.	.
O=[N+]([O-])c1ccc(O)c(/C=N/Nc2ccccn2)c1	-0.2	54.1*	6.1	-1.4	58.3*
COc1ccccc1C(=O)Nc1nc2ccccc2s1	-0.7	91.7*	3.5	0.4	92.7*
COc1ccc(C(=O)N2CCN(c3ncnc4c(-c5ccccc5)nsc34)CC2)cc1	-2.5	-23.3	-3.1	.	.
C[C@@H]1CCCCO[C@@H](CN(C)Cc2ccc(C(F)(F)F)cc2)[C@H](C)CN([C@H](C)CO)C(=O)c2cc(NS(=O)(=O)c3cccs3)ccc2O1	0.3	.	.	-0.6	.
COCCCn1c(=NC(=O)c2ccccc2)c(C#N)cc2c(=O)n3cccc(C)c3nc21	-0.8	66.3*	7.8	0.5	-16.9
